Screens from PubChem BioAssay.
aSyn UTR act: Activators via SNCA 5'UTR binding, MLPCN; alpha-synuclein 5'UTR reporter, activators screen; activity score, % (tested at 7.5 µM), hits read low; 300,000 compounds, 7.1% hits; AID 1814; in the data active means activity score below about -60%
* = called active by the depositor. Only a sample is shown.

SMILES	aSyn UTR act
CC(C)OCCCNC(=S)NNC(=O)c1ccc(Cl)c(Cl)c1	-87*
COc1ccc(N2CCN(c3cnc4ccccc4n3)CC2)cc1	-101*
Cc1c(Cl)cccc1N=Cc1ccc([N+](=O)[O-])s1	-89*
CCn1c(/C=C\c2ccccc2C)nc2ccccc2c1=O	-63*
CCn1c2ccccc2c2cc(NC(=O)CN(C)CC(=O)Nc3ccc(N4CCOCC4)cc3)ccc21	-143*
O=C1/C(=C/c2cccnc2)CCc2c1[nH]c1ccccc21	-126*
Cc1cc2oc3cc(NCCC4CCCN4C)ccc3c(=O)c2cc1C (stereo not given)	-184*
O=C(Nc1ccccc1)c1ccccc1O	-151*
CCOc1cc2c3c(c1)C(C)=CC(C)(C)N3C(=O)C2=O	-74*
Cc1ccc(Nc2nc(CSc3nnc(-c4ccccc4C)n3C)cs2)cc1	-93*
O=C(Nc1nc(-c2ccc(-c3ccccc3)cc2)cs1)C1CCCO1 (stereo not given)	-65*
O/N=C\c1cnc(N2CCN(c3ccccc3)CC2)s1	-75*
Cc1ccc(C(=O)Nc2nccs2)cc1	-124*
Cn1nc(-c2ccccc2)nc1-c1ccccc1	-65*
c1csc(-c2nc3ccccc3s2)c1	-148*
Nc1cc(N)nc(SCC(=O)Nc2ccc(Br)cc2Cl)n1	-79*
COc1ccccc1/C=C/C(=O)N1CCC(c2ccccc2)C1 (stereo not given)	-177*
O=C(Nc1ccc2nc[nH]c2c1)c1ccco1	-74*
COc1cc(C(=O)Nc2nc3ccccc3[nH]2)cc(OC)c1OC	-76*
Cc1cccc(C(=O)NC(=S)Nc2ccc(N3CCOCC3)cc2)c1	-66*
CCOC(=O)c1oc2ccccc2c1NC(=O)COc1ccc(F)cc1	61
Cc1ccc(C(=O)/C=C/Nc2ccccc2C(N)=O)o1	-200*
Cc1ccc(Nc2nc(N)nc(CSC(=S)N3CCOCC3)n2)c(C)c1	-93*
Cc1sc2c(c1C)C(=O)NC(c1cccc(O)c1)N2 (stereo not given)	-233*
O=C(Nc1ccc(F)cc1)NC1CCCCCCC1	-96*
SMILES	aSyn UTR act
O=C(CCS(=O)(=O)c1ccc(Br)cc1)Nc1ccc2c(c1)OCO2	-64*
O=C(c1cnn(-c2ccccc2)c1)c1ccc2ccccc2c1O	-119*
COc1ccc(-c2cc(C(=O)Nc3cc(Cl)ccc3O)no2)cc1	-156*
CCn1c(COc2ccccc2C)nc2ccccc21	-131*
Cc1ccc(S(=O)(=O)c2nc(S(=O)(=O)c3ccc(C)cc3)c(N3CCN(CCO)CC3)s2)cc1	-64*
Cc1cccc(Nc2nc3c(s2)CCCC3)c1	-257*
N#CCSc1ccc(-c2nc3ccccc3[nH]2)cn1	-239*
COc1cccc(NC(=O)C(=O)NCCCN2CCCC2=O)c1	-65*
O=[N+]([O-])c1nn(-c2ccc3c(c2)OCCO3)n(O)c1=NCc1ccc(F)cc1Cl	-140*
O=[N+]([O-])c1cccc(-c2nc(-c3ccncc3)no2)c1	-89*
C=CCOc1cccc(CNc2cccc(C(=O)O)c2)c1	-77*
O=C(NC(=S)Nc1ccc2ncccc2c1)c1ccccc1	-137*
CCc1c(C)nc(Nc2nc(C)c3cc(OC)ccc3n2)[nH]c1=O	-102*
Cc1cccc(NC(=O)c2ccc(CN3CCN(Cc4ccccc4)CC3)cc2)c1	-77*
CCCSc1nsc(NC(=O)Nc2ccc(F)cc2F)n1	-129*
Cc1occc1C(=O)Nc1nnc(-c2cccs2)s1	-351*
C/C(=N/NC(=O)c1ccccn1)c1ccncc1	-116*
Cc1ccc(NC(=O)Nc2cccc(C)n2)cc1	-76*
Cc1nc(S(=O)(=O)N(C)c2ccccc2)c(C#N)c(C)c1Cl	-77*
COCc1cc(C)nc(SCC(=O)Nc2ccc(C)c(C)c2)c1C#N	-136*
O=C(CNS(=O)(=O)c1cccs1)Nc1ccc2c(c1)OCCO2	-91*
CCCCOc1ccc(-c2cn3ccccc3n2)cc1[N+](=O)[O-]	-129*
O=C(Nc1nc(-c2ccccn2)cs1)c1cc(Cl)ccc1[N+](=O)[O-]	116
O=C(N/N=C/c1cn(-c2ccccc2)nc1-c1cccs1)c1ccc(Cl)cc1	-66*
Cc1cc2c(cc1C)NC(CC(=O)NCc1ccccc1)C(=O)N2 (stereo not given)	-77*
SMILES	aSyn UTR act
Cc1ccc(NC(=O)N2CCc3ccccc3C2)cc1	-212*
COc1ccc2occ(C(=O)c3cccs3)c2c1	-242*
C/C(N)=C(/C#N)C(=O)CSc1nc2cc(Cl)ccc2s1	-116*
COc1ccc(-n2nc3cc(N)c(Br)cc3n2)cc1	-164*
CC1=CC(=C2C(=O)c3ccccc3C2=O)C=C(C)O1	-129*
O=C(Nc1ccc(CN2CCCCC2)cc1)c1cccc(Br)c1	-72*
O=C(c1ccc([N+](=O)[O-])o1)N1CCc2ccccc21	-190*
CCC(NC(=O)c1ccccc1NC(=O)c1ccc(OC)cc1)C(=O)N1CCCC1 (stereo not given)	-69*
CCCCN(Cc1ccccc1)c1ncnc2nc[nH]c12	-63*
O=C(CCCN1C(=O)S/C(=C\c2ccccc2)C1=O)NNC(=O)c1ccccc1O	83
O=C(N/N=C/c1cccc([N+](=O)[O-])c1)c1cccs1	-84*
Cc1cc(C)nc(N/N=C/c2ccccc2OCc2ccc(Br)cc2)n1	-144*
O=C(NNc1ncnc2ccccc12)c1cccc(Cl)c1	-84*
CCOC(=O)C(C)On1c(-c2ccc(Cl)cc2)nc2ccc([N+](=O)[O-])cc21 (stereo not given)	-176*
O=C(CCl)N1CCCC1c1ccc2c(c1)OCCO2 (stereo not given)	-152*
O=C(CC12CC3CC(CC(C3)C1)C2)NC(=S)NCc1ccccc1	52
O=C(Nc1ccc2c(c1)OCO2)c1n[nH]c(=O)c2ccccc12	-140*
Nc1sc(-c2ccccc2)n[n+]1Cc1cccc2cccnc12	53
COc1ccc(-c2nc(-c3cccnc3)no2)cc1OC	-132*
C(=C\c1nc(N2CCCCCC2)c2ccccc2n1)/c1ccccc1	-71*
N#Cc1ccccc1CSc1nc2ccc(NC(=O)c3ccccc3C(=O)O)cc2s1	-87*
O=C(c1cc(COc2ccc(F)cc2F)on1)N1CC2C[C@@H]3CC1C[C@H](C2)C3	-97*
Cc1c(/C=C/C(=O)c2ccc(O)cc2)cnn1C	-146*
O=C(Nc1ccc(N2CCOCC2)c(Cl)c1)c1cc2ccccc2o1	-204*
Cc1cc(C(=O)CSc2nncs2)c(C)n1-c1ccc2c(c1)OCO2	-153*
SMILES	aSyn UTR act
CCOC(=O)c1sc(NC(=O)c2ccc(Br)o2)cc1C	-236*
Cc1ccc(N2CS(=O)(=O)/C(=C/N(C)C)C2=O)cc1	-108*
Cc1cc(=O)oc2cc(NC(=O)C3COc4ccccc4O3)ccc12 (stereo not given)	-62*
CCN1C/C(=C/c2ccc(N3CCOCC3)cc2)C(=O)/C(=C/c2ccc(N3CCOCC3)cc2)C1	-412*
CCOc1cccc(C(=O)NC(=S)Nc2cccnc2)c1	-142*
COc1ccc(CCNC(=O)C2CC(c3cccc([N+](=O)[O-])c3)=NO2)cc1 (stereo not given)	-112*
Brc1c(CSc2nc3ccccc3o2)nc2ncccn12	-118*
COC(=O)c1sccc1NC(=O)COc1ccc(F)cc1Cl	-99*
O=C(/C=C/Nc1ccccc1O)c1ccco1	-87*
Oc1c(Br)cc(Br)cc1C=Nc1ccc2c(c1)OCO2	-66*
Cc1ccc(SCc2cn3ccccc3n2)cc1	-97*
COc1ccc(NC(=O)N2CCCC(c3nc(-c4ccc(C(C)C)cc4)no3)C2)cc1 (stereo not given)	-164*
COCCn1c(C)cc(/C=C2/SC(=O)N(C(C)C(=O)OC)C2=O)c1C (stereo not given)	-154*
CC1(C)CC(=O)C(C=Nc2ccc3c(c2)OCO3)=C(O)C1	-71*
CCS(=O)(=O)c1ccc2oc(Nc3ccc(C(C)C)cc3)nc2c1	-95*
Cc1cccc(NC(=O)/C=C/c2ccc(Cl)cc2)n1	-158*
